Screens as filed in PubChem.
A selection: hits, their analogues and other compounds. The true share with any hit is near 19%.
uPA generation – blocks generation of uPA at the cell surface; cell surface uPA generation assay, qHTS; Potency, µM (top dose mostly 38.3 µM), inactives show at the top dose activity change, negative = inhibition, usual class: inhibitors; hit rate 0.31% among 330,000; AID 540303; active = well fitted inhibition curve with a large enough effect; inconclusive = small, poorly fitted or top-dose-only effect; inactive = no such curve, though single readings can be large or run the other way; tested in mouse RAW 264.7 cells; note: potency is the fitted concentration of half-maximal effect; nearly all actives have a fitted effect of over 55% in size
HT1080NT lethal – kills 2HG-producing HT-1080-NT fibrosarcoma cells | HT-1080-NT fibrosarcoma viability, CellTiter-Glo ATP luminescence, 48 h | Potency, µM (highest dose often 46.1 µM), for the others: at the highest dose activity, negative = less viability, most hits filed as cytotoxic | hit rate 1.6% among 360,000 | AID 686970;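 note: NT is the 2HG producing partner of a matched IDH1 knockdown line; potency is the fitted concentration of half-maximal effect; 0% = DMSO-treated cells and -100% = media-only wells without cells; nearly all actives have a fitted effect of over 55% in size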
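Viability of the 2HG-overproducing fibrosarcoma line after 48 hours of compound exposure at 37 degrees C was determined by luminescence with CellTiter-Glo, and concentration-effect curves were then fitted and categorized.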
DT40 TDP1 no CPT – qHTS for Inhibitors of human tyrosyl-DNA phosphodiesterase 1 (TDP1): qHTS in cells in absence of CPT. DT40 Tdp1-/- hTDP1 cells, no CPT, ATP luminescence, 48 h. Potency, µM (top dose mostly 46.2 µM), without a hit: at the highest dose activity change, negative = growth inhibition, actives largely listed as inhibitors. AID 686978, 2013. hit rate 15% among 420,000; note: potency is the fitted concentration of half-maximal effect; nearly all actives have a fitted effect of over 55% in size
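Growth kinetics read by CellTiter-Glo luminescence after ≥48 hr at 37 °C. Cells: DT40 Tdp1-/- stably carrying human TDP1, 400 per well, compound exposure in the absence of CPT (DMSO vehicle).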
IL-1B inflam inh – inhibitors of inflammasome signaling (IL-1 beta secretion); THP-1 LPS/ATP IL-1B secretion, AlphaLISA, 16 h; hits give low values; activity change, % at 57.5 µM; hit rate 4.7% among 360,000; AID 743279; in the data active = activity change below about -50%; inconclusive = mostly about -30% to -49%
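Secreted IL-1B measured by AlphaLISA bead assay after 16 h compound exposure of THP-1 cells; compounds (final up to 57.5 uM) added 1 h before LPS (250 ng/mL) and ATP (1.25 mM) stimulation; lower signal means less secretion.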
HT1080 IDH1KD tx – kills HT-1080 cells with IDH1 knockdown | Potency, µM (top dose mostly 46.1 µM), for inactives: at the top dose activity, negative = toxicity, hits mostly cytotoxic | HT-1080 IDH1 knockdown viability, ATP luminescence, 48 h | hit rate 2% among 360,000;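 note: potency is the fitted concentration of half-maximal effect; 0% = DMSO wells and -100% = cell-free medium wells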
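IDH1KD HT-1080 cells, 750/well, RPMI + 5% FBS; compound pinned after 2 h settling; 48 h, 37 °C; CellTiter-Glo luminescence; % activity normalised to DMSO and no-cell wells; curves fitted, classed by r2 and efficacy.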
DT40 TDP1 CPT – growth inhibition of DT40 Tdp1-/-;hTDP1 cells with camptothecin (screen for TDP1 inhibitors). Potency, µM (doses to about 46.2 µM), for inactives: top-dose activity change, negative = growth inhibition, usual class: inhibitors. hit rate 12% among 420,000. AID 686979. chicken DT40 Tdp1-/-;hTDP1 cells + 20 nM CPT, ATP luminescence, 48 h; note: potency is the fitted concentration of half-maximal effect; nearly all actives have a fitted effect of over 55% in size
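Chicken DT40 Tdp1-/- cells stably complemented with human TDP1 were seeded at 400 cells/well in medium containing 20 nM camptothecin, exposed to pin-transferred compounds, and grown at 37 °C for at least 48 hr. Viability was read as ATP luminescence.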
The depositor's hits bear a star; [ ] = dose if it differs, or a comment. Unless noted, calls come from the whole dose curve; as a rule, active = well fitted curve in the direction sought with a large enough effect; inconclusive = small, poorly fitted or top-dose-only effect, or another doubt; inactive = no such curve, though single readings can be large; an effect the other way counts as inactive or inconclusive. Unless noted, % is set by controls: 0 for no effect and ±100 for the full control effect.

What do the screens show for `O=C(c1cc(COc2ccc3ncccc3c2)on1)N1CCC[C@H]1CO`?
uPA generation: inconclusive; HT1080NT lethal: inconclusive; DT40 TDP1 no CPT: 8.2µM*; IL-1B inflam inh: -16.3; HT1080 IDH1KD tx: -21.6%; DT40 TDP1 CPT: 6.51µM*

What do the screens show for `CC(C)N1CCc2[nH]c(=S)[nH]c(=O)c2C1`?
uPA generation: 1.1%; HT1080NT lethal: 14.9%; DT40 TDP1 no CPT: 16.4µM*; IL-1B inflam inh: 37.0; HT1080 IDH1KD tx: 2.6%; DT40 TDP1 CPT: inconclusive

How did COc1ccc(C(c2nnnn2Cc2ccccc2)N2CCN(c3nc4ccccc4s3)CC2)cc1OC (stereo not drawn) do in these assays?
uPA generation: -6.1%; HT1080NT lethal: -19.5%; DT40 TDP1 no CPT: 18.4µM*; IL-1B inflam inh: -8.3; HT1080 IDH1KD tx: -16.8%; DT40 TDP1 CPT: inconclusive

How did COc1cc(-c2nc(-c3ccc(NC(=O)c4ccc5c(c4)OCO5)cc3)no2)cc(OC)c1OC do in these assays?
uPA generation: 0.0%; HT1080NT lethal: 4.61µM*; DT40 TDP1 no CPT: inconclusive; IL-1B inflam inh: inconclusive; HT1080 IDH1KD tx: 5.17µM*; DT40 TDP1 CPT: inconclusive

What do the screens show for `COc1cccc(N2CCN(C(=O)c3ccc(C)c(NC(=O)c4nsc5ccccc45)c3)CC2)c1`?
DT40 TDP1 no CPT: 18.4µM*; DT40 TDP1 CPT: inconclusive

How did Oc1cccc(/C=N/Nc2cc(N3CCOCC3)nc(N3CCOCC3)n2)c1 do in these assays?
uPA generation: 1.4%; HT1080NT lethal: -3.0%; DT40 TDP1 no CPT: 14.6µM*; IL-1B inflam inh: -54.0*; HT1080 IDH1KD tx: 3.3%; DT40 TDP1 CPT: 16.4µM*

How did COc1ccc(OC)c(CNc2ccc([N+](=O)[O-])cc2C)c1 do in these assays?
uPA generation: -3.7%; HT1080NT lethal: -6.3%; DT40 TDP1 no CPT: -0.1%; IL-1B inflam inh: -69.4*; HT1080 IDH1KD tx: -4.5%; DT40 TDP1 CPT: 5.8%

How did O=C1C2CC=CCC2C(=O)N1c1ccc(NCCc2cccc(F)c2)c([N+](=O)[O-])c1 (stereo not drawn) do in these assays?
uPA generation: -2.4%; HT1080NT lethal: 1.2%; DT40 TDP1 no CPT: 11.6µM*; IL-1B inflam inh: 7.4; HT1080 IDH1KD tx: -1.0%; DT40 TDP1 CPT: inconclusive

How did COc1ccc(OCC(=O)Nc2ccc3c(c2)nc(CCN2CCCCC2)n3C)cc1 do in these assays?
uPA generation: 0.6%; HT1080NT lethal: 1.0%; DT40 TDP1 no CPT: 16.7%; IL-1B inflam inh: inconclusive; HT1080 IDH1KD tx: 10.7%; DT40 TDP1 CPT: -30.9%

How did COC(=O)[C@@H]1C[C@@H](NC(=O)c2ccc(C(F)(F)F)cc2)CN1Cc1cccc(O)c1 do in these assays?
DT40 TDP1 no CPT: -14.6%; DT40 TDP1 CPT: -8.2%[9.04 µM]

Results for CCN1C(=O)[C@H]2[C@@H](c3ccc(C(F)(F)F)cc3)N[C@]3(CCCN(Cc4ccc(Cl)cc4)C3=O)[C@H]2C1=O ?
HT1080NT lethal: -10.3%; DT40 TDP1 no CPT: 18.4µM*; IL-1B inflam inh: -13.3; HT1080 IDH1KD tx: 7.2%; DT40 TDP1 CPT: 18.4µM*

Results for OC1(c2cccnc2)CCN(Cc2ccc3c(c2)CN(Cc2cccc4nccnc24)CCO3)CC1 ?
DT40 TDP1 no CPT: -29.1%; DT40 TDP1 CPT: -2.8%[9.04 µM]

Results for Cc1ccc(CSc2nc3ccccc3c(=O)n2CCCC(=O)NCc2ccco2)cc1 ?
HT1080NT lethal: 15.5%; DT40 TDP1 no CPT: 11.6µM*; IL-1B inflam inh: 16.8; HT1080 IDH1KD tx: inconclusive; DT40 TDP1 CPT: inconclusive

Results for CCC(C)(C)n1nnnc1C(c1ccc(O)c(OC)c1)N1CCN(c2nc3ccccc3s2)CC1 (stereo not drawn) ?
uPA generation: 2.6%; HT1080NT lethal: 5.9%; DT40 TDP1 no CPT: 16.4µM*; IL-1B inflam inh: 14.8; HT1080 IDH1KD tx: 1.8%; DT40 TDP1 CPT: inconclusive

How did C/C(=N\N1CCN(c2ccccc2)CC1)c1ccc(O)cc1 do in these assays?
uPA generation: -16.7%; HT1080NT lethal: 13.5%; DT40 TDP1 no CPT: -25.0%; IL-1B inflam inh: -17.9; HT1080 IDH1KD tx: 8.0%; DT40 TDP1 CPT: -25.1%

What do the screens show for `COCCNC(=O)CSc1nnc(NC(=O)C2CC(=O)N(c3ccccc3OC)C2)s1` (stereo not drawn)?
uPA generation: -1.6%; HT1080NT lethal: -3.8%; DT40 TDP1 no CPT: -18.5%; IL-1B inflam inh: 13.1; HT1080 IDH1KD tx: -1.1%; DT40 TDP1 CPT: 3.1%

How did CC(=O)N1CCN(C(=O)c2cc(S(=O)(=O)N3CCN(c4ccccc4)CC3)ccc2Cl)CC1 do in these assays?
uPA generation: -3.3%; HT1080NT lethal: 9.3%; DT40 TDP1 no CPT: 10.3µM*; IL-1B inflam inh: 22.7; HT1080 IDH1KD tx: 7.2%; DT40 TDP1 CPT: inconclusive

How did COc1ccc2c(c1)c(C(=O)OCCN(C)C)c(C)n2C do in these assays?
uPA generation: -6.7%; HT1080NT lethal: -9.6%; DT40 TDP1 no CPT: inconclusive; IL-1B inflam inh: -69.3*; HT1080 IDH1KD tx: -2.2%; DT40 TDP1 CPT: -13.6%

Results for O=C(Nc1ccc(F)cc1F)c1noc2c1CCc1ccccc1-2 ?
DT40 TDP1 no CPT: -20.4%; DT40 TDP1 CPT: -23.1%

Results for O=C1COc2ccc(S(=O)(=O)N3CCN(c4cccc(Cl)c4)CC3)cc2N1 ?
uPA generation: 11.8%; HT1080NT lethal: 1.0%; DT40 TDP1 no CPT: -18.1%; IL-1B inflam inh: 11.5; HT1080 IDH1KD tx: -1.1%; DT40 TDP1 CPT: -9.0%

How did O=C1c2cccnc2C(=O)N1CNc1ccc(Cl)cc1 do in these assays?
uPA generation: -5.6%; HT1080NT lethal: -9.5%; DT40 TDP1 no CPT: -9.9%; IL-1B inflam inh: 2.8; HT1080 IDH1KD tx: -4.9%; DT40 TDP1 CPT: -8.0%

How did O=S(=O)(N/N=C/c1cccnc1)c1ccc(Cl)c(Cl)c1 do in these assays?
uPA generation: -0.7%; HT1080NT lethal: 0.1%; DT40 TDP1 no CPT: -24.8%; IL-1B inflam inh: inconclusive; HT1080 IDH1KD tx: 9.3%; DT40 TDP1 CPT: inconclusive

How did CCOC(=O)N/N=C/c1ccc(F)cc1 do in these assays?
HT1080NT lethal: -2.0%; DT40 TDP1 no CPT: 0.7%; IL-1B inflam inh: -2.1; HT1080 IDH1KD tx: -0.7%; DT40 TDP1 CPT: -8.9%

What do the screens show for `O=C(CCc1ccccc1)NC1CC(=O)N(c2ccccc2)C1` (stereo not drawn)?
DT40 TDP1 no CPT: 23.1%; DT40 TDP1 CPT: -16.4%

What do the screens show for `O=C(Nc1ccc(OC(=O)c2ccccc2)c(-c2nc3ccccc3s2)c1)c1ccccc1`?
uPA generation: 0.2%; HT1080NT lethal: -3.7%; DT40 TDP1 no CPT: inconclusive; IL-1B inflam inh: 58.4; HT1080 IDH1KD tx: -6.3%; DT40 TDP1 CPT: 18.4µM*
